60 compounds from PubChem BioAssay (Tox21) can be followed below.

Inconclusive results are not listed. Some compounds were tested as several samples or in several runs, with calls that do not always agree. Calls of active or inactive are those of the source. Calls come from the whole dose curve.

Test [1] has as its target Acetylcholinesterase (Homo sapiens) (UniProt P22303). As to the kind of experiment: Acetylcholinesterase (AChE) small molecule antagonists: colormetric cell-based qHTS assay (AID 1347395). Note: nearly all actives have a fitted effect of over 30% in size. Note: potency is the fitted concentration of half-maximal effect. The essentials: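 Colorimetric read-out: DTNB detects thiocholine released when cellular AChE in SH-SY5Y cells hydrolyses acetylthiocholine. Cells attached overnight, received compound for 30 min at 37 C, then substrate mix for 90 min at 37 C.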

For test [2] the target is unchanged. Kind of test: Acetylcholinesterase (AChE) small molecule antagonists: enzyme-based qHTS assay (AID 1347397). Note: nearly all actives have a fitted effect of over 55% in size. Note: potency is the fitted concentration of half-maximal effect. Particulars: Potency: AChE enzyme activity inhibition; outcome: AChE enzyme activity inhibition. The essentials: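 Recombinant human AChE, dispensed at 50 mU/mL, was preincubated with Tox21 10K compounds or DMSO vehicle for 30 min at room temperature. DTNB plus acetylthiocholine was then added, and thiocholine was measured colorimetrically after a further 10 min.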
On the technique in general: In qHTS, concentration-response curves come from the screen itself.

The target is the same in test [3]. As to the kind of experiment: Acetylcholinesterase (AChE) small molecule antagonists: fluorescence cell-based qHTS assay (AID 1347398). Note: nearly all actives have a fitted effect of over 50% in size. Note: potency is the fitted concentration of half-maximal effect. Particulars: Potency: AChE activity; outcome: AChE activity. The essentials: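 Human SH-SY5Y cells were plated overnight at 37 C, exposed to compound for 30 min at 37 C, 5% CO2, then given acetylthiocholine plus Thiolite Green for 40 min at room temperature; thiocholine fluorescence (Ex/Em 490/520 nm) reports endogenous AChE activity.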

Test [4] shares this target. As to the kind of experiment: Acetylcholinesterase (AChE) small molecule antagonists: enzyme-based qHTS assay with human liver microsomes (AID 1347399). Note: nearly all actives have a fitted effect of over 60% in size. Particulars: Potency: qHTS inhibition; outcome: qHTS inhibition. In outline:
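Recombinant human AChE (50 mU/mL in the enzyme mix) and human liver microsomes (0.25 mg/mL final) were preincubated with compound and NADPH (0.25 mg/mL final) for 30 min at 37 C. Acetylthiocholine/DTNB was then added; thiocholine was read colorimetrically after 10 min at room temperature.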
% is set by controls: 0 for no effect and ±100 for the full control effect.

Chain of Acetylcholinesterase (Homo sapiens) (P22303 whole entry, looked up): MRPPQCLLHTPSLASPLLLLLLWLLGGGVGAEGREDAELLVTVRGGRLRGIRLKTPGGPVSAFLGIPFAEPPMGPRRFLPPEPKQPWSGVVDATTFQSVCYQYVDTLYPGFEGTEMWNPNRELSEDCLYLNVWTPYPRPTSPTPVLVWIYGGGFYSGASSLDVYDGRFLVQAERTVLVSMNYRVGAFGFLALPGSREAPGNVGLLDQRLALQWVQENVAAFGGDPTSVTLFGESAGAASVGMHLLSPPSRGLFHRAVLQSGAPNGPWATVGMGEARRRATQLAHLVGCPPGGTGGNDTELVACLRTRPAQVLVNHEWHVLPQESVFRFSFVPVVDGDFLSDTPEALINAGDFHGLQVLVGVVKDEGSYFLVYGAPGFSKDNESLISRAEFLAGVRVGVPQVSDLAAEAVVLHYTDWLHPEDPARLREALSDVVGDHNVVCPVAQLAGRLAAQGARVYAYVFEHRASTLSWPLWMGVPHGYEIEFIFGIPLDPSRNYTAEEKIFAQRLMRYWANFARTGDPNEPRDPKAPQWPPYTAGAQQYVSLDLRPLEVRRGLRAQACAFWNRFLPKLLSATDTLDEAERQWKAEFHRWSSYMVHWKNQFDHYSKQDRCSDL

Consider `C1CNCCN1`, for which the compound was called inactive in test [1], in test [2], in test [3] and in test [4].

With `Cc1ccc(C#N)cc1`, the Potency entry in test [1], in test [2], in test [3] and in test [4] was “inactive” throughout.

With `Oc1ccc(-c2ccccc2)c(Cl)c1`, the Potency entry in test [1], in test [2], in test [3] and in test [4] was “inactive” each time.

Take `O=C(O)c1ccc(C(=O)O)cc1`: the Potency entry in test [1], in test [2], in test [3] and in test [4] was “inactive” in each case.

Consider `CCCCC(CC)COC(=O)CCCCC(=O)OCc1ccccc1` (stereo not given), for which the Potency entry in test [1], in test [2], in test [3] and in test [4] was “inactive” throughout.

As for `O=c1c(O)c(O)c1=O`, the Potency entry in test [1], in test [2], in test [3] and in test [4] was “inactive” each time.

Consider `CCOC(=O)N1CCC(n2c(=O)[nH]c3cc(Cl)ccc32)CC1`, for which the Potency result in test [1], in test [2], in test [3] and in test [4] was “inactive” throughout.

In the case of `CC(=O)OCC(=O)[C@@]1(O)CCC2C3CCC4=CC(=O)CC[C@]4(C)C3[C@@H](O)C[C@@]21C` (stereo not given in full), the Potency entry in test [1], in test [2], in test [3] and in test [4] was “inactive” in each case.

On to `CCN(CCN)c1cccc(C)c1`, for which the Potency result in test [1], in test [2], in test [3] and in test [4] was “inactive” each time.

As to `CN(C)CCN(Cc1ccsc1)c1ccccn1`, the Potency result in test [1], in test [2], in test [3] and in test [4] was “inactive” each time.

For the compound `O=C(O)CCCCC(=O)O`, the Potency entry in test [1], in test [2], in test [3] and in test [4] was “inactive” throughout.

For the compound `CCC(O)OC(O)CC` (stereo not given), the Potency entry in test [1], in test [2], in test [3] and in test [4] was “inactive” in each case.

Regarding `O=C(O)CCCCCCCCCC(=O)O`, the Potency entry in test [1], in test [2], in test [3] and in test [4] was “inactive” each time.

For `Oc1ccc(CCNCCCCCCNCCc2ccccc2)cc1O`, the Potency in test [1] was 7.76 µM (active); in test [2] it was 27.5 µM (active); in test [3], 13.8 µM (active). The Potency result in test [4] was “inactive”.

As for `CS(=O)(=O)c1ccc(Cl)cc1`, the Potency result in test [1], in test [2], in test [3] and in test [4] was “inactive” in each case.

On to `NCCCN(CCO)CCO`, for which the Potency entry in test [1], in test [2], in test [3] and in test [4] was “inactive” in each case.

Take `CC(C)C(=O)Nc1ccc([N+](=O)[O-])c(C(F)(F)F)c1`: the Potency entry in test [1], in test [2], in test [3] and in test [4] was “inactive” each time.

Turning to `O=c1[nH]cnc2nc[nH]c12`, the Potency result in test [1], in test [2], in test [3] and in test [4] was “inactive” in each case.

As to `CCC(C)C1N=C(C)C(C)S1` (stereo not given), the Potency entry in test [1], in test [2], in test [3] and in test [4] was “inactive” throughout.

Turning to `CC(=O)N1CCN(c2ccc(O)cc2)CC1`, the Potency result in test [1], in test [2], in test [3] and in test [4] was “inactive” in each case.

Take `CC1=CC(C)(C)Nc2ccccc21`: the Potency entry in test [1], in test [2], in test [3] and in test [4] was “inactive” throughout.

Take `CCCCCCCCCCCCCC(=O)O`: the Potency entry in test [1], in test [2], in test [3] and in test [4] was “inactive” throughout.

For the compound `CC(C)CCO`, the Potency entry in test [1], in test [2], in test [3] and in test [4] was “inactive” in each case.

As for `c1ccc2c(c1)-c1ccc3ccc4cccc5cc-2c1c3c45`, the Potency result in test [1], in test [2], in test [3] and in test [4] was “inactive” throughout.

As to `CCOc1ccc(NC(=O)CC(C)O)cc1` (stereo not given), the Potency entry in test [1], in test [2], in test [3] and in test [4] was “inactive” each time.

With `COC(C)(C)OC`, the Potency result in test [1], in test [2], in test [3] and in test [4] was “inactive” in each case.

For `CC(C)=CCl`, the Potency result in test [1], in test [2] and in test [4] was “inactive” throughout. For the same compound, the Potency in test [3] is 22.7 µM (active) and inactive.

In the case of `C=CC(O)CCCCC` (stereo not given), the Potency entry in test [1], in test [2], in test [3] and in test [4] was “inactive” each time.

For the compound `CC(C)(CO)[C@@H](O)C(=O)NCCC(=O)O`, the Potency result in test [1], in test [2], in test [3] and in test [4] was “inactive” in each case.

Regarding `Cc1cc(Br)ccc1NC(=O)CCl`, the Potency entry in test [1], in test [2], in test [3] and in test [4] was “inactive” throughout.

With `CCCCCCCCCCCCCCC(=O)NC(CO)CCCCCCCCCCCCCC` (stereo not given), the Potency entry in test [1], in test [2], in test [3] and in test [4] was “inactive” throughout.

Take `C=C[C@](C)(O)CC[C@@H]1[C@@]2(C)CCCC(C)(C)[C@@H]2CC[C@@]1(C)O`: the Potency entry in test [1], in test [2], in test [3] and in test [4] was “inactive” in each case.

With `Cc1noc(NS(=O)(=O)c2ccc(N)cc2)c1C`, the Potency result in test [1], in test [2], in test [3] and in test [4] was “inactive” each time.

On to `CC(=O)CCc1ccc(OC(C)=O)cc1`, for which the Potency result in test [1], in test [2], in test [3] and in test [4] was “inactive” in each case.

For `COc1cc(C(C)(C)C)c(O)c(C(C)(C)C)c1`, the Potency result in test [1], in test [2], in test [3] and in test [4] was “inactive” throughout.

As for `COc1ccc2nc(S(=O)Cc3ncc(C)c(OC)c3C)[nH]c2c1` (stereo not given), the Potency result in test [1], in test [2], in test [3] and in test [4] was “inactive” in each case.

In the case of `NNc1nnc(NN)c2ccccc12`, the Potency result in test [1], in test [2], in test [3] and in test [4] was “inactive” each time.

Regarding `CCCCOCCOCCOC(C)=O`, the Potency entry in test [1], in test [2], in test [3] and in test [4] was “inactive” throughout.

For `CC(=O)c1ccccn1`, the Potency entry in test [1], in test [2], in test [3] and in test [4] was “inactive” each time.

As for `CC(=O)Nc1ccc(C)c(Cl)c1`, the Potency result in test [1], in test [2], in test [3] and in test [4] was “inactive” throughout.

As for `CCCCCC1Nc2cc(C(F)(F)F)c(S(N)(=O)=O)cc2S(=O)(=O)N1` (stereo not given), the Potency is 15.5 µM (active) in test [1], 21.9 µM (active) in test [2] and 9.77 µM (active) in test [3]. For the same compound, the Potency entry in test [4] was “inactive”.

With `CCCCOC(=O)COc1ccc(Cl)cc1Cl`, the Potency entry in test [1], in test [2], in test [3] and in test [4] was “inactive” throughout.

For the compound `CCNc1cc(O)ccc1C`, the Potency entry in test [1], in test [2], in test [3] and in test [4] was “inactive” throughout.

As for `CCc1ccccc1CC`, the Potency result in test [1], in test [2], in test [3] and in test [4] was “inactive” each time.

As to `OCC(CO)(CO)CO`, the Potency entry in test [1], in test [2], in test [3] and in test [4] was “inactive” each time.

Consider `CC1=CC(=O)c2ccccc2C1=O`, for which the Potency entry in test [1], in test [2], in test [3] and in test [4] was “inactive” throughout.

As for `Cc1cccc2sc(N)nc12`, the Potency entry in test [1], in test [2], in test [3] and in test [4] was “inactive” throughout.

In the case of `CCCCCCCCCCCCCCCC(=O)OC`, the activity, negative = inhibition in test [1] is 2.77% [at 23.6 µM] (inactive). Besides, the results for the activity change, negative = inhibition in test [2], in test [3] and in test [4] were -0.557% [at 23.6 µM] (inactive), 2.99% [at 23.8 µM] (inactive) and 0.243% [at 23.6 µM] (inactive), respectively.

`CC1CCc2cc(F)cc3c(=O)c(C(=O)O)cn1c23` (stereo not given): the Potency entry in test [1], in test [2], in test [3] and in test [4] was “inactive” throughout.

`C[C@@H]1NC(=O)[C@@H](N)CNC(=O)[C@H](C2CCNC(N)=N2)NC(=O)/C(=C/NC(N)=O)NC(=O)[C@H](CNC(=O)C[C@@H](N)CCCN)NC1=O` (stereo not given in full): the activity, negative = inhibition in test [1] is -1.67% [at 0.435 µM] (inactive). Besides, the activity change, negative = inhibition in test [2] was -0.97% [at 0.435 µM] (inactive); in test [3], 6.12% [at 0.439 µM] (inactive); in test [4] it was -1.43% [at 0.435 µM] (inactive).

As to `CC1=CCC(=O)O1`, the Potency entry in test [1], in test [2], in test [3] and in test [4] was “inactive” in each case.

For `C=CCOC(=O)CCC1CCCCC1`, the Potency entry in test [1], in test [2], in test [3] and in test [4] was “inactive” in each case.

In the case of `OCC1CCC(CO)CC1` (stereo not given), the Potency entry in test [1], in test [2], in test [3] and in test [4] was “inactive” in each case.

In the case of `O=C1OC2(c3ccc(O)cc3Oc3cc(O)ccc32)c2ccccc21`, the Potency result in test [1], in test [2], in test [3] and in test [4] was “inactive” in each case.

Regarding `O=C1c2cccc3c2[C@H](CCC3)CN1[C@@H]1CN2CCC1CC2`, the Potency entry in test [1], in test [2], in test [3] and in test [4] was “inactive” throughout.

On to `COc1cccc(OC)c1C(=O)N[C@@H]1C(=O)N2[C@@H]1SC(C)(C)[C@@H]2C(=O)O`, for which the Potency entry in test [1], in test [2], in test [3] and in test [4] was “inactive” throughout.

Consider `O=[N+]([O-])c1ccc(/C=N\O)o1`, for which the Potency entry in test [1], in test [2], in test [3] and in test [4] was “inactive” in each case.

Turning to `CCOC(=O)CCCCCCCCC(=O)OCC`, the Potency entry in test [1], in test [2], in test [3] and in test [4] was “inactive” throughout.

In the case of `CCCCOC(=O)C(C)Oc1ccc(Oc2ccc(C(F)(F)F)cn2)cc1` (stereo not given), the Potency entry in test [1], in test [2], in test [3] and in test [4] was “inactive” throughout.

As to `CCOC(=O)O[C@H](C)OC(=O)c1ccc2c(c1)cc(C(=O)NC1CCN(C(C)C)CC1)n2Cc1cc(-c2ccc(Cl)s2)on1`, the Potency result in test [1], in test [2] and in test [4] was “inactive” each time. Moreover, the Potency in test [3] is 41.8 µM (active).
